# Laboratory results as given in ChEMBL document CHEMBL4513216, “Probing the Open Global Health Chemical Diversity Library for Multistage-Active Starting Points for Next-Generation Antimalarials” (ACS Infect Dis, 2020).
# The campaign covered roughly 68,000 compounds. About 2,700 (4%) showed an effect of 50% or more. For the sample, strong results were picked, then their nearest neighbours and some compounds at random.
# Test system: Plasmodium berghei
# Experiment: Screen against P. berghei liver stage (PbLuc), transformed with Luciferase, at 2uM
# Type: functional, HepG2
# Conditions: tested at 2 uM
row,SMILES,INHIBITION [%]
1,CS(=O)(=O)NCc1cnc2n1CCN(Cc1ccoc1)CC2,50.17
2,CC(C)[C@H](Nc1nc(C2CCCC2)nc2c1cnn2C)C(N)=O,23.16
3,COc1ccc(CC(=O)NCC(O)c2sccc2C)cc1OC (stereo unspecified),55.52
4,O=C(Nc1c(N2CCCC2)cccc1N1CCCC1)c1cnsn1,52.38
5,Cc1n[nH]cc1CNC(=O)CCCc1cccs1,20.86
6,CC(=O)N1C[C@@H](c2ccsc2)[C@@H]2CN(Cc3ccccc3Cl)CC[C@@H]21,-27.6
7,Cc1ccc(NC(=O)N2CCOC(C(N)=O)C2)cc1C(F)(F)F (stereo unspecified),33.11
8,O=C1[C@H]2CN(Cc3ccncc3)C[C@H]2CN1c1cncnc1,54.41
9,COCC(C)Nc1ccc(-c2nc(Cc3ccc(F)cc3)no2)cn1 (stereo unspecified),31.51
10,CN(C)c1nccc(-c2cnc(N(C)C)[nH]c2=O)n1,51.32
11,Oc1cccc(CN2CCN(C3CCc4ccccc4C3)CC2)c1 (stereo unspecified),-5.87
12,COc1cc(C(=O)NS(=O)(=O)c2cccc(C#N)c2)cc(OC)c1C,-15.28
13,O=C(NCCn1ccnc1)N1CCN(Cc2ccco2)CC1,54.28
14,Cn1ncc2c1C(COCC1CC1)CN(Cc1nccs1)C2 (stereo unspecified),-44.9
15,O=C(Cc1csc(-c2ccoc2)n1)NCCC(=O)N1CCCCC1,45.56
16,CCc1ccc(-c2cn3c(C(=O)NCC(C)C(=O)NC)csc3n2)cc1 (stereo unspecified),8.54
17,Cc1noc(-c2ccc(N3CCCC(C(N)=O)C3)nc2)n1 (stereo unspecified),22.86
18,N#CCCN(Cc1cccnc1)C(=O)c1ccc(OCC2CC2)cc1,56.89
19,CCC1(CC)Cc2ccccc2-c2nc(CN(C)C)nc(O)c21,29.02
20,CCN(CCN(C)C)c1nc(CCN)nc2sc(C)c(C)c12,-6.77
21,Cc1ccoc1C(=O)N1CC[C@H]2C[C@H](c3nnc(C4CC4)o3)O[C@@H]2C1,-11.79
22,Cc1cnn(CC(C)NCc2nc(-c3cccnc3)no2)c1 (stereo unspecified),-36.24

row,SMILES,INHIBITION [%]
1,CC(C)(C)c1nc(CN2CCC(N3CCCCC3)CC2)no1,40.47
2,Cc1nc(C2CCCN(C(=O)c3ccoc3)C2)no1 (stereo unspecified),-3.64
3,COc1ccc(Cl)cc1CS(=O)(=O)Cc1nc(C2CC2)no1,7.46
4,CC1=Nc2c(c(=O)[nH]n2C(C)C)C(c2ccsc2)S1 (stereo unspecified),14.2
5,CCN1C[C@H]2[C@@H](C1)N(c1ncc(F)cn1)CC[C@H]2OC,12.29
6,Cn1ncc2c(NC3CN4CCC3CC4)nc(-c3ccncc3)nc21 (stereo unspecified),10.1
7,O=C(NCCc1nnc2n1CCC2)NCC1(c2ccc(F)cc2)CC1,81.42
8,COCc1cccc(S(=O)(=O)Nc2ncc(C)s2)c1,-2.19
9,COc1ccnc(N2C[C@H]3CC[C@@H](C2)N(CC2CC2)C3)n1,57.41
10,N#Cc1ccccc1N1CCCN(C(=O)CCc2ccsc2)CC1,-107.32
11,O=C(CCc1cc2n(n1)CCN(CCCn1cccc1)C2)N1CCCC1,5.1
12,COc1cc(CNCc2ccnc(N3CCCC3)c2)cc(OC)c1,-2.71
13,Cc1cnn(C2CN(Cc3nc(-c4ccsc4)no3)C2)c1,56.02
14,Cc1nc2c(c(=O)[nH]1)CN(C(=O)CCC1CCCN(C)C1)C2 (stereo unspecified),19.48
15,Cc1ccc(CNC(C)c2cc(F)ccc2N2CCN(C)CC2)o1 (stereo unspecified),60.84
16,COCCCN1CC2(CCN(Cc3cc(C(C)C)no3)CC2)CC1=O,-9.78
17,CCOC[C@H]1CC[C@H]2[C@H](CCN2C(=O)c2ccncc2F)O1,0.82
18,CCCc1nc(C(C)(C)NC(=O)C2CC(=O)N(CC3CC3)C2)no1 (stereo unspecified),71.48
19,O=C1NCCO[C@H]2CN(C(=O)CCc3ccccc3Cl)CC[C@@H]12,46.58
20,Cc1nc(N2CCOCC2)nc2c1CCN(Cc1nccn1C)CC2,13.25
21,CCN1CCCC1CNC(=O)CCc1cccs1 (stereo unspecified),9.27
22,Cn1[nH]c(C2CCC2)c(-c2ccc3c(c2)OCO3)c1=N,14.06

row,SMILES,INHIBITION [%]
1,CC(NC(=O)CCn1cccn1)c1ccc2c(c1)OCCO2 (stereo unspecified),-17.31
2,Cc1cnn(CC2CN(Cc3nc(C)no3)CCO2)c1 (stereo unspecified),-35.62
3,Cc1nnsc1C(=O)N1CCN(CC2CC2)[C@@H]2CS(=O)(=O)C[C@@H]21,0.54
4,O=C(C1CC(F)(F)C1)N1C[C@@H]2CN(CC3CC3)CCO[C@@H]2C1,-14.21
5,Cn1ccnc1CNC1CCCN(Cc2noc(C3CC3)n2)C1 (stereo unspecified),50.32
6,CCCc1noc(C2CC(=O)N(Cc3ccccc3)C2)n1 (stereo unspecified),39.58
7,CCCn1nnnc1CN(C)C(C)c1ccc(C)cc1 (stereo unspecified),67.28
8,Cc1cc(CS(=O)(=O)NC2CCCCC2)on1,35.46
9,CC(C)CCN1CC2(CCCN(C(=O)CNC(=O)N(C)C)C2)CCC1=O (stereo unspecified),58.03
10,NC(=O)C1(Cc2ccc(-c3ccccc3)cc2)CCNC1 (stereo unspecified),9.18
11,CCC(CC)NC(=O)Cn1cc(-c2ccccc2)cn1,-9.17
12,COCC1Cn2nnc(-c3cnn(C)c3)c2CN1Cc1ccoc1 (stereo unspecified),19.42
13,Cc1cnc(CCNc2cccc(CC3CCCNC3)n2)s1 (stereo unspecified),23.7
14,O=C(O)c1ccc2ccc(N3CCN(CC4CC4)CC3)n2c1,57.95
15,COc1ccc(C)cc1CN1CCN(Cc2nccn2C)CC1,50.61
16,Cc1cc(NS(=O)(=O)c2cccs2)ccc1-n1cccc1C(=O)O,50.17
17,Cc1ccc(CN2CCN(c3ncccc3C(N)=O)CC2CCO)cc1 (stereo unspecified),3.92
18,CN1CCC(N(C)CCC(=O)N2CCC(Cc3ccc(F)cc3)CC2)C1 (stereo unspecified),20.36
19,Cc1nc(CCNC(=O)NCc2cccc(N(C)C)n2)cs1,53.45
20,Cc1ccc(CNCC2Cn3nnc(-c4cccc(F)c4)c3CO2)o1 (stereo unspecified),-17.26
21,O=C(Cc1ccccc1Cl)NCCN1CCC(c2cccs2)CC1,28.43
22,FC(F)(F)Oc1ccc(-c2c[nH]c([C@@H]3COCCN3)n2)cc1,12.28

row,SMILES,INHIBITION [%]
1,Cc1nc(NC(=O)c2c3c(nn2C2CCS(=O)(=O)C2)CCC3)sc1C (stereo unspecified),20.76
2,N#Cc1ccc(F)c(CNc2ccc(F)cc2OCCO)c1,-17.04
3,COC1(CNC(=O)c2ccc(Cl)c(Cl)c2)CCSC1 (stereo unspecified),-26.56
4,CC1CN(CC(=O)Nc2nncs2)CCN1Cc1nccn1C (stereo unspecified),-11.91
5,CN(Cc1ccco1)C[C@H]1OC[C@@H]2CCN(Cc3ccsc3)C[C@@H]21,22.89
6,Cc1nnc(SCCNc2cc(C3CC3)ncn2)s1,12.17
7,CCN(Cc1cnn(CC)c1)C(=O)CN1C(=O)CCc2ccccc21,21
8,CN1CCCC[C@@H]2[C@H]1[C@@H](c1ccccc1)CCN2C(=O)c1ccccc1,-60.34
9,CC(C)N1CCO[C@H]2CN(C(=O)Cc3cccs3)C[C@H]21,9.87
10,CN1CCOC(C(=O)N(C)c2ccc3c(c2)CCO3)C1 (stereo unspecified),-30.56
11,Cc1noc(C2CCN(C(C)c3nc(C(C)(C)C)no3)CC2)n1 (stereo unspecified),11.42
12,Cc1cnn(CCNCc2ccc(OCc3ccncc3)cc2)c1,40.88
13,CCc1nnc(CSc2ccccn2)o1,-9.88
14,O=C(COc1coc(CN2CCCCC2)cc1=O)Nc1ccccc1Cl,-46.67
15,OCCC[C@@H]1CN(c2ncc(Cl)cc2Cl)CC[C@@H]1N1CCOCC1,-69.21
16,CCn1c(C2CCN(C(=O)c3cc(CC(C)C)no3)CC2)nn(C)c1=O,51.31
17,CC(C)c1nsc(NC2CCOC3(CCCC3)C2)n1 (stereo unspecified),30.06
18,CC(C)=CCCC(C)CN1CCC(n2cc(C(C)(C)O)nn2)CC1 (stereo unspecified),15.27
19,O=c1c2sccc2nc2n1CCN(Cc1cccs1)CC2,15.58
20,Cc1cc(Br)cnc1NCCN1CCC(N(C)C)CC1,64.9
21,CCC(=O)Nc1nnc(CCOc2ccc(OC)cc2)s1,-14.16
22,CN(CCc1ccncc1)C1CCCN(Cc2noc(C3CC3)n2)C1 (stereo unspecified),22.34

row,SMILES,INHIBITION [%]
1,CNC(=O)[C@@]12CCO[C@@H]1CCN(Cc1ccc3c(c1)OCO3)C2,39.02
2,c1c(CN2CCCC2)nc2n1CCNC2,-102.41
3,CN(C)CCNC(=O)[C@H]1C[C@H]2CN(C(=O)NC3CCCC3)C[C@@H]1O2,43.87
4,CCc1nsc(NC2CCOC3(CCCC3)C2)n1 (stereo unspecified),-9.6
5,Cc1csc(C(Cc2ccsc2)NC(=O)CN(C)Cc2ccccn2)n1 (stereo unspecified),7.39
6,O=C1CCSCC(C(=O)N2CCCCC2)N1 (stereo unspecified),39.58
7,COc1cccn(CC(=O)N(C)CCSC)c1=O,21.97
8,CCc1nc(CN2CCOC(Cn3nc(C)cc3C)C2)no1 (stereo unspecified),-7.73
9,COc1cc(F)c(S(=O)(=O)N2CCN(C)Cc3ccccc32)cc1OC,-50.8
10,CN(CCCOc1ccccc1)Cc1nccn1C,-27.01
11,COc1ncccc1CNC(=O)c1csc(Br)c1,-12.08
12,COc1nccc(N2CC[C@H](N3CCOCC3)[C@H](CCCO)C2)c1C#N,-47.16
13,O=C(CO)N1CCOC2(CCCN(c3ncc(F)cn3)C2)C1 (stereo unspecified),14.27
14,c1cc(CCN2CCN(c3ccc4nncn4n3)CC2)ccn1,-1.88
15,CCc1nnc2n1CCN(C(=O)CN(C)Cc1ccccc1)C2,-34.45
16,Cc1cccc(C(=O)NCc2ccc(CS(N)(=O)=O)cc2)n1,-45.83
17,c1ccc(C[C@H]2CN(C3CCOCC3)CC[C@H]2OCC2CC2)cc1,-22.32
18,Cc1ccc(CN2C[C@H](N3CCOCC3)[C@@H]3OCCC[C@@H]32)o1,63.23
